HCV inh: blocks hepatitis C virus; actives 3.4% (n = 340,000); Potency, µM (highest dose often 41.8 µM), actives largely listed as inhibitors; Huh7.5.1 HCVcc-Cre infection, luciferase reporter, 44 h; active = well fitted inhibition curve with a large enough effect; inconclusive = small, poorly fitted or top-dose-only effect, or another doubt; inactive = no such curve, though single readings can be large or run the other way
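1,000 cells/well; 4 h culture; + compound; + HCVcc-Cre (~0.5 moi); 44 h; luciferase substrate, RT 15 min; read 15 sec.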
HCMV antiviral: blocks human cytomegalovirus replication | HFF cells, HCMV-luciferase reporter, 72 h; hits give low values | actives 4.5% (n = 410,000) | activity change, negative = inhibition, % at 57.5 µM; in the data active = activity change below about -60%; inconclusive = no clear call, values can overlap the other calls; inactive = above about -39%
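Two-dose cell screen: HFF monolayers treated with compounds and infected with luciferase-expressing HCMV at 1 PFU/cell, 72 h at 37C, then lysed for luciferase measurement.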
Lassa entry inh: inhibitors of Lassa virus binding or cell entry; Lassa virus pseudotype entry inhibition, cell reporter; Potency, µM (doses to about 37.9 µM), most hits filed as inhibitors; actives 1.2% (n = 300,000); AID 540256; calls by dose curve; tested in HEK293 cells; also: nearly all actives have a fitted effect of over 50% in size
Marburg entry inh: Marburg virus entry inhibition. Potency, µM (top dose mostly 37.8 µM), most hits filed as inhibitors. actives 1.8% (n = 300,000). AID 540276. Marburg virus pseudotyped entry inhibition, cell reporter; calls by dose curve; tested in HEK293 cells
Vaccinia mCherry: vaccinia inhibition (mCherry reporter) | Potency, µM (highest dose often 36.5 µM), actives largely listed as inhibitors | Vaccinia virus mCherry reporter infection, fluorescence | actives 0.63% (n = 310,000); calls by dose curve; tested in A549 cells; also: nearly all actives have a fitted effect of over 35% in size
Vaccinia Venus: vaccinia inhibition (Venus reporter). Vaccinia virus Venus reporter expression, fluorescence. Potency, µM (titrated, usually from 36.5 µM), most hits filed as inhibitors. actives 0.46% (n = 330,000). AID 720580; calls by dose curve; tested in A549 cells; also: nearly all actives have a fitted effect of over 30% in size
Hits are given with their value; ! = a repeat was not active; [ ] = dose if it differs, or a comment. Sampled rows, rich in hits. Any-hit rate of the full collection: about 7.8%.

Nc1ncnc2c1nc(Br)n2C1O[C@H]2COP(=O)(O)O[C@@H]2C1O (stereo not given in full) was read as Marburg entry inh 3.2µM.
For Cc1occc1C(=O)N/N=C/c1ccc(Cl)c([N+](=O)[O-])c1 the results were HCV inh inconclusive, HCMV antiviral -63, Lassa entry inh inactive, Marburg entry inh 4µM, Vaccinia mCherry inactive and Vaccinia Venus inactive.
Screening C=CCNC(=S)/N=c1/ccccn1C returned HCV inh inactive, HCMV antiviral -98.2, Lassa entry inh inactive, Marburg entry inh inactive, Vaccinia mCherry inactive and Vaccinia Venus inactive.
For Cc1cc(=O)oc2cc(OCc3cn(CC(=O)c4ccc(O)cc4)nn3)ccc12 the results were Lassa entry inh inactive.
For O=C1OC(/C(=C\Nc2cc(Cl)ccc2O)[N+](=O)[O-])c2ccccc21 (stereo not given) the results were HCV inh inactive, HCMV antiviral -77.0, Lassa entry inh inactive, Marburg entry inh inconclusive, Vaccinia mCherry inconclusive and Vaccinia Venus inactive.
Cc1ccc(C)c(CN2C(=O)c3ccccc3Sc3ccc(C(=O)NCc4ccco4)cc32)c1 was read as HCMV antiviral -69, Lassa entry inh inconclusive, Vaccinia mCherry inactive and Vaccinia Venus inactive.
Screening Cc1c(C(=O)OC2CCC(C)CC2)[nH]c2c1C(=O)CC(c1ccccc1Cl)C2 (stereo not given) returned HCMV antiviral inactive, Lassa entry inh inactive, Marburg entry inh inactive, Vaccinia mCherry inactive[7.34 µM] and Vaccinia Venus inactive[7.34 µM].
For Nc1nc2c(nc(Br)n2C2OC3COP(=O)(O)O[C@@H]3C2O)c(=O)[nH]1 (stereo not given in full) the results were Lassa entry inh inactive and Marburg entry inh inconclusive.
CCOc1ccc(-c2nnc(SCC(=O)c3ccccc3)n2-c2ccccc2)cc1 was read as HCMV antiviral inactive, Lassa entry inh inactive, Marburg entry inh inactive, Vaccinia mCherry inactive and Vaccinia Venus inactive.
`C=C1[C@@H](O)CN(Cc2ccc(OC)cc2)S1(=O)=O` gave Vaccinia mCherry inconclusive and Vaccinia Venus 28µM.
Screening Cc1cc(Br)ccc1NC(=O)c1coc(=O)c2ccccc12 returned HCMV antiviral inactive, Lassa entry inh inactive, Marburg entry inh inactive, Vaccinia mCherry inactive and Vaccinia Venus inactive.
`CCOC(=O)/C=c1\s/c(=C\c2ccc3c(c2)OCCO3)c(=O)n1CC(=O)NCC1CCCO1` (stereo not given) gave HCV inh inactive, HCMV antiviral inactive, Lassa entry inh inactive, Marburg entry inh inactive, Vaccinia mCherry inactive and Vaccinia Venus inactive.
For C=CCNC(=S)/N=c1\sccn1C the results were HCV inh inactive, HCMV antiviral inactive, Lassa entry inh inconclusive and Marburg entry inh inactive.
COC(=O)CN1C(=O)CSc2ccc(S(=O)(=O)Nc3ccc(C(C)=O)cc3)cc21 was read as HCMV antiviral inconclusive, Lassa entry inh inactive, Vaccinia mCherry inactive and Vaccinia Venus inactive.
For O=C(NCCc1ccccc1)c1ccc(NC(=O)C2CCCCC2)cc1 the results were HCV inh inactive, HCMV antiviral inactive, Vaccinia mCherry inactive and Vaccinia Venus inactive.
`CCn1c(C)c(C)c2cc(C(=O)NCCc3ccco3)ccc21` gave HCV inh 16µM and HCMV antiviral inactive.
Screening CCc1cccc(NC(=O)c2cc3c(=O)[nH]c4ccccc4c3n2C)c1 returned HCMV antiviral -66, Lassa entry inh inactive, Marburg entry inh inactive, Vaccinia mCherry inactive and Vaccinia Venus inactive.
For C#Cc1ccccc1C[C@]1(C(=O)OC)C=C[C@H](C)[C@@H](c2ccccc2Br)N1C(=O)C(F)(F)F the results were Marburg entry inh inactive.
CCn1cc2nc(SCc3cc(C)ccc3C)n(CCc3ccccc3)c(=O)c2n1 was read as HCMV antiviral -86, Lassa entry inh 4µM, Vaccinia mCherry inconclusive and Vaccinia Venus inactive.
For O=C(COC(=O)c1cc(S(=O)(=O)N2CCCCC2)ccc1N1CCOCC1)c1ccc(Cl)cc1 the results were HCV inh inconclusive, HCMV antiviral inactive, Lassa entry inh inconclusive, Marburg entry inh inconclusive, Vaccinia mCherry inactive and Vaccinia Venus inactive.
For O=C(NCCCN1CCOCC1)c1ccc2c(c1)N(Cc1ccccc1)C(=O)c1ccccc1S2 the results were HCV inh inactive, HCMV antiviral inactive, Lassa entry inh inactive, Vaccinia mCherry inactive and Vaccinia Venus inactive.
For Cc1ccc(-n2c(=O)c3sc4ccccc4c3n(CC(=O)NC3CCCC3)c2=O)cc1C the results were HCMV antiviral -71, Lassa entry inh inactive, Marburg entry inh inactive, Vaccinia mCherry inactive and Vaccinia Venus inactive.
For O=C(NCC1CCCO1)C1=CC2=NC(=S)N(c3ccccc3)C(=O)C2C=C1 (stereo not given) the results were Marburg entry inh inactive.
`Cc1ccc(NCC(=O)N/N=C/c2ccncc2)cc1` gave HCV inh inactive, HCMV antiviral inactive, Lassa entry inh inactive, Marburg entry inh inactive, Vaccinia mCherry inactive and Vaccinia Venus inactive.
For CCCCn1cc(S(=O)(=O)c2ccc(Cl)cc2)c(=O)c2cc(F)c(N3CCCCC3)cc21 the results were HCMV antiviral inactive, Lassa entry inh inactive, Vaccinia mCherry inactive and Vaccinia Venus inactive.
CC(=O)Nc1ccc(C23CC4CC(CC(C4)C2)C3)cc1 was read as HCV inh inactive and HCMV antiviral inactive.
For CCC[C@H]1[C@@H](NS(=O)(=O)Cc2ccccc2)CC[C@@]23CCCN2C(=O)CCC[C@@H]13 the results were HCMV antiviral inactive.
COc1ccc(COC(=O)c2ccc(Cl)c(S(=O)(=O)N3CC(C)OC(C)C3)c2)cc1 (stereo not given) was read as HCV inh 14µM, HCMV antiviral inactive, Lassa entry inh inconclusive, Marburg entry inh inactive, Vaccinia mCherry inactive and Vaccinia Venus inactive.
Cc1ccc(Cl)c(NC(=O)CSc2cccc[n+]2[O-])c1Cl was read as HCV inh inactive, HCMV antiviral inactive, Lassa entry inh inactive, Marburg entry inh inactive, Vaccinia mCherry inactive and Vaccinia Venus inactive.
Screening CCc1nnc(NC(=O)c2nc(S(=O)(=O)Cc3ccccc3)ncc2Cl)s1 returned HCV inh inconclusive, HCMV antiviral -101, Lassa entry inh inconclusive, Marburg entry inh inconclusive, Vaccinia mCherry inactive and Vaccinia Venus inactive.
For Cc1ccc(S(=O)(=O)c2nnn3c2nc(N2CCCC(C)C2)c2cc(Cl)ccc23)cc1C (stereo not given) the results were HCMV antiviral inactive, Marburg entry inh inactive, Vaccinia mCherry inactive and Vaccinia Venus inactive.
For C=CCOc1ccccc1CN1CCC(C(=O)Nc2cccc(-c3ccn[nH]3)c2)CC1 the results were HCV inh inconclusive and HCMV antiviral -64.
Screening CCn1c2ccccc2c2cc(/C=N/NC(=O)c3ccc(O)cc3)ccc21 returned HCV inh 18µM, HCMV antiviral inactive, Lassa entry inh 5µM, Marburg entry inh 7.1µM, Vaccinia mCherry inactive and Vaccinia Venus inconclusive.

Screens (PubChem BioAssay)
